PubChem BioAssay (NCI)
The panel holds about 83,000 compounds, 20% with a hit somewhere; the sample as a whole holds those more often.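 Negative percent growth values reflect cell death: -40 means 40% of the cells present at the start died, and -100 means all died.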 Values without a mark were called inactive. Calls of active or inactive are those of the source. Rule for the calls: active = growth percent below 10; inactive = the rest.

Experiments:
Assay in all cases: NCI-60 one-dose screen, 48 h (100 = growth as untreated, 0 = no growth, -100 = all killed)
Settings in all cases: 10 µM unless noted
HCT-15 colon = system: HCT-15 colon
HT29 colon = system: HT29 colon
SNB-75 CNS = system: SNB-75 CNS
SNB-19 CNS = system: SNB-19 CNS
U251 CNS = system: U251 CNS
PC-3 prostate = system: PC-3 prostate
SK-MEL-5 melanoma = system: SK-MEL-5 melanoma
UACC-62 melanoma = system: UACC-62 melanoma
LOX IMVI melanoma = system: LOX IMVI melanoma
SK-MEL-28 melanoma = system: SK-MEL-28 melanoma
SK-MEL-2 melanoma = system: SK-MEL-2 melanoma
EKVX NSCLC = system: EKVX NSCLC
SN12C renal = system: SN12C renal
UO-31 renal = system: UO-31 renal
TK-10 renal = system: TK-10 renal
ACHN renal = system: ACHN renal
CAKI-1 renal = system: CAKI-1 renal
A498 renal = system: A498 renal
CCRF-CEM leukemia = system: CCRF-CEM leukemia
MOLT-4 leukemia = system: MOLT-4 leukemia

SMILES: C[C@@H]1C[C@H]2C(=O)O[C@@H](C)[C@H](NC(=O)[C@H](Cc3cc(F)cc(F)c3)NC(=O)Nc3ccc(C4CC4)cc3F)C(=O)N3CCC[C@H]3C(=O)N3CCCC[C@H]3C(=O)N[C@@H](C)C(=O)N2C1
- growth (HCT-15 colon): 6.12% (active)
- growth (HT29 colon): 10.5%
- growth (SNB-75 CNS): 6.49% (active)
- growth (SNB-19 CNS): 15.8%
- growth (U251 CNS): 20.3%
- growth (PC-3 prostate): 12%
- growth (SK-MEL-5 melanoma): -47.6% (active)
- growth (UACC-62 melanoma): 3.87% (active)
- growth (LOX IMVI melanoma): 19.2%
- growth (SK-MEL-28 melanoma): 18.3%
- growth (SK-MEL-2 melanoma): 16.7%
- growth (EKVX NSCLC): 26.6%
- growth (SN12C renal): 15.8%
- growth (UO-31 renal): 8.68% (active)
- growth (TK-10 renal): 38.4%
- growth (ACHN renal): 11.5%
- growth (CAKI-1 renal): 8.8% (active)
- growth (A498 renal): -5.24% (active)
- growth (CCRF-CEM leukemia): 39.9%

SMILES: CC[C@]1(O)CC2CN(CCc3c([nH]c4ccccc34)[C@@](C(=O)OC)(c3cc4c(cc3OC)N(C=O)[C@H]3[C@@](O)(C(=O)OC)[C@H](OC(C)=O)[C@]5(CC)C=CCN6CC[C@]43[C@@H]65)C2)C1 (stereo partly drawn)
- growth (HCT-15 colon): 16%
- growth (HT29 colon): 4.12% (active)
- growth (SNB-75 CNS): 38.7%
- growth (SNB-19 CNS): 43.8%
- growth (U251 CNS): 8.14% (active)
- growth (PC-3 prostate): 35.1%
- growth (SK-MEL-5 melanoma): -38% (active)
- growth (UACC-62 melanoma): 35.6%
- growth (LOX IMVI melanoma): 26%
- growth (SK-MEL-28 melanoma): 61%
- growth (SK-MEL-2 melanoma): 18.8%
- growth (EKVX NSCLC): 47.4%
- growth (SN12C renal): 26.6%
- growth (UO-31 renal): 56.3%
- growth (TK-10 renal): 74.2%
- growth (ACHN renal): 34.4%
- growth (CAKI-1 renal): 48.9%
- growth (A498 renal): -17.9% (active)
- growth (CCRF-CEM leukemia): 2.51% (active)

SMILES: CCOC(=O)c1nn(C2CCCCO2)c2ccc(NC(=O)CN3CCOCC3)cc12 (stereo not drawn)
- growth (HCT-15 colon): 106%
- growth (HT29 colon): 116%
- growth (SNB-75 CNS): 80.7%
- growth (SNB-19 CNS): 98.8%
- growth (U251 CNS): 97.9%
- growth (PC-3 prostate): 107%
- growth (SK-MEL-5 melanoma): 102%
- growth (UACC-62 melanoma): 102%
- growth (LOX IMVI melanoma): 98.2%
- growth (SK-MEL-28 melanoma): 109%
- growth (SK-MEL-2 melanoma): 108%
- growth (EKVX NSCLC): 100%
- growth (SN12C renal): 101%
- growth (UO-31 renal): 86.6%
- growth (TK-10 renal): 109%
- growth (ACHN renal): 99.6%
- growth (CAKI-1 renal): 84.2%
- growth (A498 renal): 99.9%

SMILES: CCOC(=O)c1cc(C#N)n2ncc3ccccc3c12
- growth (HCT-15 colon): 94.3%
- growth (HT29 colon): 98%
- growth (SNB-75 CNS): 72.7%
- growth (SNB-19 CNS): 91.8%
- growth (U251 CNS): 93.2%
- growth (PC-3 prostate): 92.8%
- growth (SK-MEL-5 melanoma): 98%
- growth (UACC-62 melanoma): 91.7%
- growth (LOX IMVI melanoma): 95.6%
- growth (SK-MEL-28 melanoma): 101%
- growth (SK-MEL-2 melanoma): 108%
- growth (EKVX NSCLC): 94.9%
- growth (SN12C renal): 95.3%
- growth (UO-31 renal): 84.1%
- growth (TK-10 renal): 91.4%
- growth (ACHN renal): 91.6%
- growth (CAKI-1 renal): 86.5%
- growth (A498 renal): 72.4%
- growth (CCRF-CEM leukemia): 106%

SMILES: Nc1cccc2c1C(=O)c1cccc(NC(=O)c3ccccc3)c1C2=O
- growth (HCT-15 colon): 28.6%
- growth (HT29 colon): 2.96% (active)
- growth (SNB-75 CNS): 6% (active)
- growth (SNB-19 CNS): 45.3%
- growth (U251 CNS): 22.9%
- growth (PC-3 prostate): 32.5%
- growth (SK-MEL-5 melanoma): 12.3%
- growth (UACC-62 melanoma): 48.4%
- growth (LOX IMVI melanoma): 8.96% (active)
- growth (SK-MEL-28 melanoma): 44.6%
- growth (SK-MEL-2 melanoma): 33.4%
- growth (EKVX NSCLC): 2.26% (active)
- growth (SN12C renal): 47.1%
- growth (UO-31 renal): 9.99% (active)
- growth (TK-10 renal): 32.1%
- growth (ACHN renal): 41.5%
- growth (CAKI-1 renal): 12%
- growth (A498 renal): 16.7%
- growth (CCRF-CEM leukemia): 12.6%
- growth (MOLT-4 leukemia): 41%

SMILES: COc1ccc(-c2cc(-c3ccccc3)nc(SCCCCCC(=O)NO)n2)cc1
- growth (HCT-15 colon): 78.1%
- growth (HT29 colon): 23%
- growth (SNB-75 CNS): 44.1%
- growth (SNB-19 CNS): 70.5%
- growth (U251 CNS): 56.4%
- growth (PC-3 prostate): 70.7%
- growth (SK-MEL-5 melanoma): 33.2%
- growth (UACC-62 melanoma): 26.2%
- growth (LOX IMVI melanoma): 59.2%
- growth (SK-MEL-28 melanoma): 49.3%
- growth (SK-MEL-2 melanoma): 61.4%
- growth (EKVX NSCLC): 67.5%
- growth (SN12C renal): 81.4%
- growth (UO-31 renal): 41.6%
- growth (TK-10 renal): 34.8%
- growth (ACHN renal): 48.9%
- growth (CAKI-1 renal): 33.4%
- growth (A498 renal): 57.1%
- growth (CCRF-CEM leukemia): 13.8%

SMILES: CC(C)C1=NOC(=O)C1=Cc1cn(-c2ccccc2)nc1-c1ccc(Br)cc1
- growth (HCT-15 colon): 74.3%
- growth (HT29 colon): 60.3%
- growth (SNB-75 CNS): 65.6%
- growth (SNB-19 CNS): 90.3%
- growth (U251 CNS): 73.7%
- growth (PC-3 prostate): 82.3%
- growth (SK-MEL-5 melanoma): 97.2%
- growth (UACC-62 melanoma): 76.1%
- growth (LOX IMVI melanoma): 26.4%
- growth (SK-MEL-28 melanoma): 83.4%
- growth (SK-MEL-2 melanoma): 87%
- growth (EKVX NSCLC): 93.3%
- growth (SN12C renal): 84.8%
- growth (UO-31 renal): 67.9%
- growth (TK-10 renal): 91.5%
- growth (ACHN renal): 81.5%
- growth (CAKI-1 renal): 62.9%
- growth (A498 renal): 57%
- growth (CCRF-CEM leukemia): 2.56% (active)
